BaF3 tox: reduces parental Ba/F3 cell viability, JAK2V617F counter-screen; CellTiter-Glo ATP luminescence; inhibition, % at 5.6 µM; hit rate 1.1% among 220,000; AID 1486;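 active means inhibition above a per-campaign cutoff, the mean inhibition of all tested compounds plus 3 SD, cut at about 27% in these data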;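 further: 0% = DMSO wells and 100% = JAK Inhibitor I control wells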
Ba/F3 V617F tox: loss of viability in JAK2V617F-driven Ba/F3 cells. Ba/F3 EpoR-JAK2V617F viability, ATP luminescence. inhibition, % at 5.6 µM. hit rate 1.1% among 220,000. AID 1446;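 active means inhibition above the campaign mean plus 3 SD over all tested compounds, cut at about 24% in these data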;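 further: cytokine-independent growth of Ba/F3 cells driven by EpoR plus mutant JAK2; 0% = DMSO-treated cells and 100% = JAK inhibitor I control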
KLF5 inhibitor: kruppel-like factor 5 inhibition; hit rate 0.23% among 290,000; DLD-1 KLF5 promoter-luciferase reporter, luminescence; inhibition, % at 5 µM;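 active means inhibition above a per-plate limit of that plate's mean compound inhibition plus 3 SD, cut at about 60% in these data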;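 further: 0% = DMSO wells and 100% = LY294002 at 200 µM; higher means less KLF5 promoter-driven luciferase light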
IEC-6 tox: IEC-6 cytotoxicity, counter-screen for KLF5 inhibitors; luminescence viability; inhibition, % at 5 µM; AID 1825; hit rate 0.78% among 290,000;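 further: 0% = plate median of test compound wells and 100% = cytotoxic reference compound wells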
APP 5UTR inh: APP translation inhibition | hit rate 0.82% among 190,000 | inhibition, % at 2 µM | SH-SY5Y APP 5'UTR-luciferase reporter, luminescence;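 active means inhibition above a set limit, derived from the sample mean plus 3 SD, cut at about 45% in these data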
IEC-6 cytotox cf: confirmation of cytotoxic compounds in rat IEC-6 intestinal epithelial cells; shares compounds with IEC-6 tox; IEC-6 rat intestinal epithelial viability, luminescence; inhibition, % at 5 µM; hit rate 63% among 1,900;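 further: 0% = vehicle and 100% = reference cytotoxic drug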
* hit, by the source's call; . = no result shown. Rows were chosen to be rich in hits. Some 1.9% of all compounds tested hit in one or more screens of this group. Unless noted, no stated cut-off is given here; in the data, active means inhibition above about 22%; inactive means the rest.

SMILES	BaF3 tox	Ba/F3 V617F tox	KLF5 inhibitor	IEC-6 tox	APP 5UTR inh	IEC-6 cytotox cf
Cc1ccc2c(c1)N(C)/C(=C/c1cccc[n+]1C)S2	.	.	15.9	18.6	.	.
Nc1ccc(Br)c2cccnc12	8.7	-2.6	14.8	10.9	6.3	.
c1ccc(-c2noc(-c3ccncc3)n2)nc1	34.2*	32.7*	-66.3	29.0*	-103.6	25.2*
CCC(=O)Nc1cc(Cl)ccc1C(=O)O	5.5	4.6	-8.5	-2.3	0.6	.
O=C(Nc1cccc2ncccc12)c1ccc(OCc2ccccc2)cc1	5.6	2.2	-29.4	-1.6	-6.7	.
CC1=Nc2cc(C(=O)NCCN3CCOCC3)ccc2Sc2c(C)ccc(C)c21	.	.	14.4	33.1*	.	32.3*
COc1ccccc1NS(=O)(=O)c1cccs1	0.5	-2.6	-32.8	3.4	-2.8	.
CCOC(=O)c1cnn(-c2ccccc2)c1NC(=O)CSc1nnc(-c2cccs2)n1CC	4.5	-1.4	-18.5	24.3*	4.2	-8.4
Cc1nnc(N/N=C/c2cccc(OCc3ccc(Cl)c(Cl)c3)c2)n1N	6.2	5.4	-137.2	98.5*	-36.2	3.9
Cc1[nH]c2ccc(-c3n[nH]c(=S)n3-c3ccccc3)cc2c1C	2.8	-1.9	-31.6	49.4*	-14.9	32.1*
O=S(=O)(Cc1cc(NCc2ccccc2)nc(-c2ccncc2)n1)c1ccccc1	6.8	0.9	1.9	0.3	-3.4	.
CCN(CC)c1ccc(/C=N/NC(=O)c2cnccn2)cc1	73.5*	78.2*	7.1	43.4*	73.7*	55.9*
CCC1CCCCN1CCCNC(=O)C1CC(=O)N(CCc2ccccc2)C1 (centres undefined)	.	.	5.1	0.0	.	.
O=C(Nc1nc(NC(=O)c2ccco2)n(-c2ccccc2)n1)c1ccccc1	50.9*	36.0*	47.9	26.2*	46.0*	41.1*
CCn1c(=O)cc(SCC(=O)NCCCN2CCN(c3ccccc3F)CC2)c2ccccc21	18.4	11.3	-13.7	22.3*	11.0	27.2*
Cc1cc(C)cc(NC(=O)c2ccc([N+](=O)[O-])o2)c1	58.6*	95.2*	9.3	102.8*	70.7*	24.2*
CCc1cccc(NC(=S)Nc2cccc3ccccc23)c1	.	.	-48.0	29.2*	.	14.2
CCCNC(=O)c1ccc2snnc2c1	-1.1	-2.1	-49.4	-9.9	-29.4	.
Cc1c(/C=N\NC(=O)c2c[nH]c3ccccc23)cnn1C	7.4	2.1	-8.0	0.2	-26.6	.
Nc1cc2nn(-c3ccccc3)nc2cc1Cl	0.5	-1.1	-92.1	101.5*	-198.6	45.8*
COc1cc(OC)cc(C(=O)N2CC(=O)Nc3ccccc32)c1	.	.	51.7	74.2*	.	55.9*
O=C(Nc1cccc([N+](=O)[O-])c1)C(=O)N1CCCCC1	3.7	0.7	-118.4	3.2	-69.1	.
CCN(CC1CCCO1)C(=O)c1cc(COc2ccc(F)cc2F)on1 (centres undefined)	.	.	-43.5	6.9	.	.
C=CCc1cc(OC)ccc1OCCOCCC(C(=O)OCC)C(=O)OCC	2.8	-3.6	0.5	-1.0	-5.6	.
CC1CCN(c2nc3ccc(C(=O)NCCCN4CCCCC4)cc3s2)CC1	.	.	-42.1	14.9	.	.
SMILES	BaF3 tox	Ba/F3 V617F tox	KLF5 inhibitor	IEC-6 tox	APP 5UTR inh	IEC-6 cytotox cf
COc1ccccc1NS(=O)(=O)c1ccc(-c2cc(C)no2)s1	.	.	27.1	39.7*	.	16.6
Cc1[nH]nc(Nc2ccc(C(C)C)cc2)c1[N+](=O)[O-]	-1.6	-1.5	-171.6	40.0*	.	23.5*
O=[N+]([O-])c1ccc(/C=C/c2ccc3cccc(O)c3n2)cc1	.	.	-132.5	42.3*	.	16.8
Cc1nc([N+](=O)[O-])c(Sc2nc3ccccc3[nH]2)n1Cc1ccccc1	2.9	4.1	-4.5	9.0	13.0	.
CC(=O)Nc1ccc(S(=O)(=O)NC(C(=O)O)C(C)C)cc1 (centres undefined)	3.2	3.8	-3.5	-2.5	-1.3	.
CCc1c(C)nc2ncnn2c1NCCc1ccc(OC)cc1	57.4*	63.0*	17.2	24.4*	19.5	23.7*
COc1cc(C(=O)NC2CCCc3ccccc32)cc(OC)c1OC (centres undefined)	.	.	-2.6	-1.6	.	.
CNS(=O)(=O)c1cccc(C(=O)OCC(=O)N(CCC#N)c2ccccc2)c1	8.2	2.5	-33.0	-1.8	-4.0	.
CCCCN1/C(=C/c2ccc3ccccc3[n+]2CC)Sc2ccccc21	80.4*	101.0*	6.8	41.6*	-7.7	14.1
N#CC(C#N)=C1C=CC=CN1/C(=C\c1ccccc1)C(=O)c1cccs1	-2.1	-4.5	-16.0	2.7	-6.2	.
Cc1cccc(NS(=O)(=O)c2ccc(-c3cnc(C4CC4)o3)cc2)c1C	.	.	37.8	87.9*	.	58.3*
Cn1cc(CN2CCN(c3ccc(Cl)cn3)CC2)c(-c2ccccc2F)n1	-0.6	-0.6	-23.8	-2.4	7.4	.
COc1ccc(N(CC(=O)Nc2cc(Cl)ccc2C)S(=O)(=O)c2c(C)noc2C)cc1	.	.	43.2	63.5*	.	44.0*
CCOC(=O)C(NC(=O)Nc1ccc(Cl)cn1)(Oc1ccc(F)cc1)C(F)(F)F (centres undefined)	11.9	6.5	-2.6	24.9*	-7.0	-3.7
O=C(NC(=S)Nc1cc(Cl)ccc1O)c1cccc(Br)c1	1.1	-6.5	-49.0	9.6	.	.
CCOC(=O)Nc1cc(=O)c2ccccc2o1	59.7*	69.3*	35.1	44.0*	-10.8	22.9*
CCCCC(=O)Nc1ccc(C(=O)OC2CCCCC2)cc1	10.4	3.2	-29.6	24.4*	-13.0	17.9
COc1cc2ncnc(NCc3cccc(Cl)c3)c2cc1OC	2.0	1.2	7.0	33.3*	9.5	36.8*
c1ccc(-c2nnc(NC3=NCCC3)o2)cc1	7.0	6.4	-91.7	-1.2	-122.0	.
CC(=O)NNC(=S)Nc1cc(S(=O)(=O)N(C)C)ccc1C	4.2	3.4	-9.0	-0.5	-27.7	.
CC(C)NCC(O)Cn1c2c(c3ccccc31)CCc1c-2cnn1-c1ccccc1 (centres undefined)	79.4*	88.0*	22.2	75.0*	87.3*	72.8*
CC(C)C(=O)N1CCN(c2ccc(NC(=O)c3ccc([N+](=O)[O-])o3)cc2)CC1	33.1*	67.4*	8.7	23.9*	57.3*	14.3
Cc1ccc(Nc2nc(C)c(CCC(C)C)c(=O)[nH]2)cc1	5.1	1.8	-1.2	-5.4	-11.4	.
Nc1cccc(-c2nc3ccc(C(=O)c4ccccc4)cc3[nH]2)c1	.	.	-4.4	71.5*	.	60.0*
COC(=O)c1ccc(NC(=O)[C@H](C)NC(N)=O)cc1	0.1	-3.7	-10.6	-6.6	.	.
COc1cc(C(=O)ON=C2C=C(C)C(=O)C(C)=C2)cc(OC)c1OC	0.7	1.2	-15.8	7.6	14.9	.
